Vif imaging – HIV Vif self-association inhibitors, primary screen, imaging, HEK293T, single point. HEK293T cells, Vif self-association by quenched fluorescence, 24 h. inhibition, % at 7.49 µM. hit rate 0.35% among 340,000; in the data active = inhibition above about 50%, passing the limit was not always enough; inconclusive = no clear call, values can overlap the other calls; inactive = below about 31%
RAD54 inh – inhibitors of human RAD54 branch migration, primary screen, biochemical, fluorescence, single point; RAD54 Holliday junction branch migration, FAM/BHQ fluorescence; inhibition, % at 10.4 µM; hit rate 0.14% among 360,000; AID 602329, 2012;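 active = mean normalized replicate activity at least 40 and at least half of replicates scoring 40 or more; inconclusive = only one of the two criteria met; inactive = mean below 40 and under half of replicates reaching 40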;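 also: 0% = median of neutral control wells and 100% = median of positive control wells; inhibitors cause a drop in the FAM fluorescence signal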
Target sequence (Q92698 whole entry, looked up): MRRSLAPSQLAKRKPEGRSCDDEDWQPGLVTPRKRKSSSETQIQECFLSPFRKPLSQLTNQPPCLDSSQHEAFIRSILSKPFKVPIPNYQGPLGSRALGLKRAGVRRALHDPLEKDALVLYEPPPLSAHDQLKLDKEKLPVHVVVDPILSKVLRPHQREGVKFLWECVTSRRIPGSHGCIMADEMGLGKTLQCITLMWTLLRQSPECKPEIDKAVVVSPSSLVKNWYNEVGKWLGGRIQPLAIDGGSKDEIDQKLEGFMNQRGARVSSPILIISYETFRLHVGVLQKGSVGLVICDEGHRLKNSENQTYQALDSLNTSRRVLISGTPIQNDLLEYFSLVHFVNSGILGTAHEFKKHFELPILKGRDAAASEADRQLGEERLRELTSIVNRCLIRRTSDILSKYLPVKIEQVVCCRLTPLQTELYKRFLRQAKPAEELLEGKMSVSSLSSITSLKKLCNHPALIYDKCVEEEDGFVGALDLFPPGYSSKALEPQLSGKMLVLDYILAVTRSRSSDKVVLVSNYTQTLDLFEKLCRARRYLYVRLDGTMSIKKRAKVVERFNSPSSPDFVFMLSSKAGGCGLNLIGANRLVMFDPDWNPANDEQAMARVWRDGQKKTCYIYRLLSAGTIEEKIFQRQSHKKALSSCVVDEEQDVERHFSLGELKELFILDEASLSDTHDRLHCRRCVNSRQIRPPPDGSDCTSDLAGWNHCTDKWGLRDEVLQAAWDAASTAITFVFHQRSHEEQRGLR
ABCB6 inh MLPCN – ABCB6 transporter inhibitors, primary screen, K562-ABCB6 cells, flow cytometry, MLPCN library; ATP-binding cassette sub-family B member 6 (Homo sapiens), Q9NP58; K562-ABCB6 porphyrin accumulation, 1 h; active compounds read low; fluorescence ratio to DMSO, % at 10 µM; hit rate 0.19% among 360,000; AID 602162, 2011;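 active = fluorescence ratio to DMSO below 75%, the collection mean minus 3 SD; inconclusive = too few cells collected in the well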;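 also: signal is porphyrin accumulated inside mitochondria; 100% equals median channel fluorescence of DMSO control wells; lower ratio means ABCB6 inhibition with less porphyrin fluorescence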
N-glyco inh – increase of ERlucT glycosylation luciferase signal, primary screen, N-linked glycosylation inhibitor project, D54 ERlucT cells, luminescence, set 2. D54 ERlucT glycosylation luciferase reporter, 24 h; percent of 100 nM tunicamycin response. reporter increase, % at 12.5 µM. hit rate 0.23% among 360,000. AID 588692, 2011;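 active = mean luciferase reporter signal, scaled so untreated is 0 and the glycosylation-blocking control 100, at or above a set limit in every replicate; inconclusive = mean reaches the limit but not every replicate does; inactive = mean below the limit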;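 also: luciferase carries N-glycosylation sites so blocking glycosylation raises the light; 0% = median of neutral control wells and 100% = median of 100 nM tunicamycin wells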
Myeloid diff 2 – induction of myeloid progenitor differentiation, primary screen, cell-based, flow cytometry, MLPCN library | ER-HoxA9 myeloid progenitors, lysozyme-GFP differentiation | calls only at 10 µM | hit rate 1% among 360,000;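 active = normalized GFP-positive differentiation at or above the plate's own cutoff, the solvent-only control mean plus 3 SD; inconclusive = no clear call, values can overlap the other calls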;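 also: cells exposed to compound for four days before flow analysis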
ABCB6 inh CP1 – ABCB6 transporter inhibitors, confirmation, K562-ABCB6 cells, flow cytometry, cherry pick 1 | shares compounds with ABCB6 inh MLPCN | K562-ABCB6 porphyrin accumulation, 1 h; active compounds read low | ratio response (% of DMSO), % at 10 µM | 700 tested, under 10 active;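 active = repeat-averaged ratio response below 75% of DMSO, the collection mean minus 3 SD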;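 also: median porphyrin fluorescence at 575 nm with 488 nm excitation from mitochondria; lower ratio means less porphyrin signal so ABCB6 inhibition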
The depositor's hits bear a star; i = inactive; ? = inconclusive; · = not tested or not shown; + = active, no number. Only some compounds are listed: those with a hit (about 1.6% of all), similar ones and a draw of the others.

SMILES	Vif imaging	RAD54 inh	ABCB6 inh MLPCN	N-glyco inh	Myeloid diff 2	ABCB6 inh CP1
COCCNC(=O)c1cc2nc(-c3ccccc3)cc(C)n2n1	-21	·	68*	1	i	99
CC(C)c1ccc(CC(=O)N2CCC2(C)C(=O)NS(=O)(=O)c2cccc(OC(F)F)c2)cc1 (stereo unspecified)	·	-8	95	1	i	97
CCCC(=O)Nc1ccc2c(c1)Cc1ccccc1-2	6	-8	73*	-2	i	99
Cc1ccsc1CNC(=O)C1(C)CCN1C(C)C (stereo unspecified)	10	3	71*	0	i	100
COc1ccc(-c2ccc3c(c2)O[C@@H](CN(C)Cc2ccccc2C(=O)O)[C@@H](C)CN([C@@H](C)CO)S3(=O)=O)cc1	·	1	·	·	·	·
Cc1nc2c(C(=O)N3CCN(C)CC3)cnn2c(C)c1Cc1ccc(Cl)cc1	-13	-10	99	0	i	100
COCCOC(=O)c1[nH]c2c(c1C)C(=O)CC(c1cc(OC)c(OC)c(OC)c1)C2 (stereo unspecified)	-12	·	71*	1	i	96
Cc1nc2c(C(=O)NCc3ccco3)cnn2c(C)c1Cc1ccc(F)cc1Cl	-22	-8	72*	0	i	100
O=C(Nc1cccc(C(F)(F)F)c1)C1Cc2c(-c3ccccc3Oc3ccccc3)ccnc2O1 (stereo unspecified)	-15	5	87	-4	i	99
Cc1c(C(=O)Nc2ccccc2F)sc2nc3n(c(=O)c12)CCC3	7	-1	98	-2	i	98
CCCNC(=O)C[C@@H]1C[C@@H]2c3cc(NC(=O)CC4CC4)ccc3O[C@@H]2[C@@H](CO)O1	·	8	·	·	·	·
CN(C)c1ccc(NC(=O)CSc2nnc(C3CCCCC3)n2N)cc1	-5	5	12*	2	i	99
COCCCNC(=O)CCc1nnc2ccc(N3CCC(C)CC3)nn12	5	-1	94	1	i	102
O=C(NC1CCCC1)c1ccc(COCC(F)(F)C(F)F)o1	12	-13	73*	0	i	99
C[C@@H]1CN([C@@H](C)CO)C(=O)Cc2cc(NC(=O)CCCN(C)C)ccc2O[C@H]1CN(C)S(=O)(=O)c1cccs1	·	0	·	·	·	·
O=c1c2c(nc(NCCO)n1CC1CCCCC1)-c1ccccc1CC21CCCC1	23	-7	61*	-6	i	100
CCN(CC)CCNC(=O)CCc1nnc2ccc(N3CCC(C)CC3)nn12	-13	6	99	6	i	103
Cc1ccc(S(=O)(=O)N(C)C[C@@H]2Oc3ncc(-c4ccncc4)cc3C(=O)N([C@H](C)CO)C[C@@H]2C)cc1	·	10	·	·	·	·
CC1(C(=O)NS(=O)(=O)c2ccc(F)cc2F)CCN1C(=O)Cc1cccc2ccccc12 (stereo unspecified)	10	-7	97	1	i	100
CCN1C(=O)CC(C(C)C)N(C2CCCC2)c2nc(Nc3ccc(C(=O)NC4CCN(C)CC4)cc3OC)ncc21 (stereo unspecified)	13	12	95	18	i	·
CCOc1ccc(OCc2ccc(C(=O)N3N=C(C(F)F)CC3(O)C(F)F)o2)cc1 (stereo unspecified)	3	7	66*	1	i	98
COC(=O)C[C@@H]1CC[C@H]2[C@@H](COc3ccc(NC(=O)c4ccc(OC)cc4)cc3C(=O)N2C)O1	·	-9	·	·	·	·
O=C(Nc1ccc(Cn2cccn2)cc1)c1ccc(COc2ccc(Br)cc2)cc1	-2	6	72*	2	i	102
O=C(COc1cccc2cccnc12)N/N=C/c1ccccc1O	5	·	91	-3	i	·
N#C[C@@H]1[C@H](c2ccc(C3=CCCCC3)cc2)[C@H](CO)N1C(=O)NC1CCCCC1	·	-17	·	·	·	·
SMILES	Vif imaging	RAD54 inh	ABCB6 inh MLPCN	N-glyco inh	Myeloid diff 2	ABCB6 inh CP1
Cc1nc(N2CCN(Cc3ccc4c(c3)OCO4)CC2)nc2c1C(=O)CC(c1ccco1)C2 (stereo unspecified)	-8	1	73*	-3	i	198
COc1ccc(NC(=O)CN2CCC(NC(=O)C3CCCCC3)CC2)cc1	-1	4	68*	2	i	98
Cc1ccc(O)c(NC2=C(Cl)C(=O)N(Cc3ccccc3)C2=O)c1	5	·	74*	1	i	107
COc1ccc(S(=O)(=O)Cc2ccc(C(=O)NCc3cccs3)o2)cc1	8	2	99	-2	i	·
CC(=O)c1c(C)oc2ccc(NS(=O)(=O)c3ccc(F)cc3C)cc12	-8	-6	73*	-1	i	101
O=C(C[C@H]1CC[C@@H](NC(=O)Nc2ccc3c(c2)OCO3)[C@@H](CO)O1)NCc1ccc(Cl)cc1	·	1	·	·	·	·
Cc1ccc(-c2nc(N/N=C/c3ccccc3[N+](=O)[O-])c3ccccc3n2)cc1	-2	3	74*	-9	+	98
O=C(Nc1ccc(C(F)(F)F)cc1)c1csc(-c2ccncc2)n1	-5	·	99	-4	i	·
O=C(c1cccc(Cl)c1)N1CCC(=O)N(C(COCc2cccc(Cl)c2)Cc2ccccc2)CC1 (stereo unspecified)	-7	-1	93	-1	i	·
O=C(CCc1nc(-c2ccccc2Cl)no1)NC1CCCCC1	-5	5	73*	1	i	99
Cc1noc(C)c1CSc1ccc(Br)cc1	4	-9	71*	-1	i	100
C[C@H](CO)N1C[C@H](C)[C@@H](CN(C)CC2CCCCC2)Oc2ccc(NC(=O)CCN3CCOCC3)cc2CC1=O	·	-1	·	·	·	·
CCOC(=O)C(NC(=O)Nc1ccccc1)(OCC)C(F)(F)F (stereo unspecified)	0	-5	105	0	i	·
Cc1ccc(F)c(S(=O)(=O)NC(=O)C2(C)CCN2C(=O)Cc2ccccc2Cl)c1 (stereo unspecified)	-2	10	94	1	i	100
CC1CCN(CCNC(=O)CCS(=O)(=O)c2ccc(Br)cc2)CC1	0	0	7.0*	0	i	95
Cc1ccc(-c2nc3c4ccccc4ccn3c2CC2CCCCC2)cc1	·	·	124	·	i	·
Cc1cc(NC(=O)c2cc(C)on2)n(-c2ccccc2)n1	0	·	72*	0	i	103
Cc1onc(-c2ccccc2Cl)c1C(=O)NCC1CCCO1 (stereo unspecified)	7	0	74*	1	i	101
COc1ccc(NC(=O)C2CC2)cc1OC1CCCC1	0	-6	97	2	i	·

High-throughput results: PubChem, several laboratories
